Screening results from PubChem BioAssay.
Most compounds without a hit are left out; they make up all but 19% or so of the library.
ELG1 repair inh: blocks ELG1-dependent DNA repair in HEK293T cells. HEK293T ELG1-luciferase reporter, luminescence, 16 h; DNA damage induced by 5-fluorouridine. Potency, µM (top dose mostly 46.1 µM), for inactives: top-dose activity change, negative = inhibition, actives largely listed as inhibitors. 330,000 compounds, 2.3% hits; also: potency is read from the fitted curve at half-maximal effect; nearly all actives have a fitted effect of over 55% in size
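HEK293T cells expressing luciferase-tagged ELG1 (2,000/well) received 5-Fluorouridine plus compound or DMSO for 16 hr at 37 °C. Luciferase was read by ONE-Glo luminescence after 30 min at room temperature.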
HT1080 IDH1KD tx: kills HT-1080 cells with IDH1 knockdown; HT-1080 IDH1 knockdown viability, ATP luminescence, 48 h; Potency, µM (highest dose often 46.1 µM), inactives show top-dose activity, negative = toxicity, actives largely listed as cytotoxic; AID 686971; 360,000 compounds, 2% hits;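 also: potency is read from the fitted curve at half-maximal effect; 0% = DMSO wells and -100% = cell-free medium wells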
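HT-1080-IDH1KD cells (IDH1 knocked down), 750/well in RPMI with 5% FBS, treated with compound 48 h at 37 degrees C. Viability by CellTiter-Glo luminescence, normalised to DMSO and no-cell wells; concentration-response curves classed.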
IL-1B inflam inh: inhibitors of inflammasome signaling (IL-1 beta secretion). THP-1 LPS/ATP IL-1B secretion, AlphaLISA, 16 h; active compounds read low. activity change, % at 57.5 µM. 360,000 compounds, 4.7% hits. AID 743279; in the data active = activity change below about -50%; inconclusive = mostly about -30% to -49%
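Secreted IL-1B measured by AlphaLISA bead assay after 16 h compound exposure of THP-1 cells; compounds (final up to 57.5 uM) added 1 h before LPS (250 ng/mL) and ATP (1.25 mM) stimulation; lower signal means less secretion.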
TDP1 cell CPT: DT40-hTDP1 cell growth loss with CPT; chicken DT40 Tdp1-/-;hTDP1 cells + 20 nM CPT, ATP luminescence, 48 h; Potency, µM (series often up to 46.2 µM), for the others: at the top dose activity change, negative = growth inhibition, actives largely listed as inhibitors; 420,000 compounds, 12% hits; AID 686979; also: potency is read from the fitted curve at half-maximal effect; nearly all actives have a fitted effect of over 55% in size
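Cell growth measured by CellTiter-Glo luminescence after a minimum 48 h, 37 C compound exposure with 20 nM CPT in Tdp1-knockout DT40 cells stably expressing hTDP1, seeded 400/well; qHTS titration format.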
TDP1 cell noCPT: qHTS for Inhibitors of human tyrosyl-DNA phosphodiesterase 1 (TDP1): qHTS in cells in absence of CPT. DT40 Tdp1-/- hTDP1 cells, no CPT, ATP luminescence, 48 h. Potency, µM (series often up to 46.2 µM), for the others: at the highest dose activity change, negative = growth inhibition, usual class: inhibitors. 420,000 compounds, 15% hits; also: potency is read from the fitted curve at half-maximal effect; nearly all actives have a fitted effect of over 55% in size
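Luminescent ATP content (CellTiter-Glo) served as the growth readout. Knockout chicken DT40 cells expressing human TDP1 were exposed to compounds without camptothecin for a minimum 48 hr at 37 °C.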
HT1080-NT tox: kills 2HG-producing HT-1080-NT fibrosarcoma cells. Potency, µM (series often up to 46.1 µM), inactives show top-dose activity, negative = less viability, actives largely listed as cytotoxic. AID 686970. HT-1080-NT fibrosarcoma viability, CellTiter-Glo ATP luminescence, 48 h. 360,000 compounds, 1.6% hits;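 also: NT is the 2HG producing partner of a matched IDH1 knockdown line; potency is read from the fitted curve at half-maximal effect; 0% = DMSO-treated cells and -100% = media-only wells without cells; nearly all actives have a fitted effect of over 55% in size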
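HT-1080-NT fibrosarcoma cells (2HG-overproducing), 750 cells/well in RPMI with 5% FBS, dosed after 2 h and incubated 48 h at 37C. CellTiter-Glo luminescence normalized to DMSO and no-cell wells; concentration-response curves fitted and classed.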
Starred values were filed as active, the others as inactive; [ ] = remark or other dose. Unless noted, calls follow the shape of the dose curve; as a rule, active = well fitted curve in the direction sought with a large enough effect; inconclusive = small, poorly fitted or top-dose-only effect, or another doubt; inactive = no such curve, though single readings can be large; an effect the other way counts as inactive or inconclusive. Unless noted, % is scaled to controls: 0 for no effect and ±100 for the full control effect.

`Cc1ccccc1OCC(=O)Nc1ccc2c(c1)n(C)c(=O)n2C` gave ELG1 repair inh 1.9%, HT1080 IDH1KD tx -17.3%, IL-1B inflam inh -24.4, TDP1 cell CPT inconclusive, TDP1 cell noCPT 14.6µM* and HT1080-NT tox 0.2%.
Screening Cc1ccc(OCc2occc2C(=O)O)cc1 returned HT1080 IDH1KD tx -2.1%, IL-1B inflam inh 1.4, TDP1 cell CPT -8.4%, TDP1 cell noCPT 3.2% and HT1080-NT tox -1.4%.
For CC(C)CCc1noc(CN(CC2CCC2)CC2CCCO2)n1 (stereo not given) the results were ELG1 repair inh 0.0%, HT1080 IDH1KD tx 6.0%, IL-1B inflam inh 0.0, TDP1 cell CPT inconclusive, TDP1 cell noCPT -16.7% and HT1080-NT tox 9.4%.
For CCOc1ccc(NC(=O)c2cc(=O)c3ccc(C)c(C)c3o2)cc1 the results were TDP1 cell CPT inconclusive and TDP1 cell noCPT 9.2µM*.
`O=C(CSc1nc(-c2ccco2)cc(C(F)(F)F)n1)Nc1cccnc1` gave ELG1 repair inh inconclusive, HT1080 IDH1KD tx inconclusive, IL-1B inflam inh 21.5, TDP1 cell CPT inconclusive, TDP1 cell noCPT 20.6µM* and HT1080-NT tox inconclusive.
CC1(C)CC2c3cccc(C(=O)O)c3C(=O)N2c2c1ccc1ccccc21 (stereo not given) was read as ELG1 repair inh -16.6%, HT1080 IDH1KD tx 13.3%, IL-1B inflam inh 42.4, TDP1 cell CPT -6.0%, TDP1 cell noCPT -14.6% and HT1080-NT tox 1.6%.
CCc1cccc(NC(=O)c2oc3ccc4c(c3c2C)C(=O)CC(C)(C)O4)c1 was read as TDP1 cell CPT inconclusive and TDP1 cell noCPT 20.6µM*.
`COc1ccc(N(CC(=O)N2CCc3ccccc3C2)S(C)(=O)=O)cc1Cl` gave ELG1 repair inh -4.3%, HT1080 IDH1KD tx -4.2%, IL-1B inflam inh -6.5, TDP1 cell CPT -6.8%, TDP1 cell noCPT -12.7% and HT1080-NT tox 1.2%.
For Cc1ccc(OCC(=O)NNC(=O)C2CSC3(C)CCC(=O)N23)cc1C (stereo not given) the results were ELG1 repair inh -5.2%, HT1080 IDH1KD tx 6.3%, IL-1B inflam inh -2.8, TDP1 cell CPT 5.4%, TDP1 cell noCPT 5.1% and HT1080-NT tox 12.4%.
Screening Cc1ccc(S(=O)(=O)N2CCN(C(=O)/C=C/c3ccccc3)CC2)cc1C returned ELG1 repair inh inconclusive, HT1080 IDH1KD tx -0.6%, IL-1B inflam inh -10.4, TDP1 cell CPT inconclusive, TDP1 cell noCPT inconclusive and HT1080-NT tox 1.5%.
`Cc1ccc(OCC(=O)c2cc(C)n(-c3ccccc3)c2C)c([N+](=O)[O-])n1` gave ELG1 repair inh -14.9%, HT1080 IDH1KD tx -28.0%, IL-1B inflam inh -5.1, TDP1 cell CPT inconclusive, TDP1 cell noCPT 14.6µM* and HT1080-NT tox -0.1%.
`CC(=O)Oc1ccc2nc(-c3ccc(Br)o3)oc(=O)c2c1` gave ELG1 repair inh 5.5%, HT1080 IDH1KD tx -8.6%, IL-1B inflam inh 8.0, TDP1 cell CPT -12.5%, TDP1 cell noCPT -7.2% and HT1080-NT tox 3.1%.
`Cc1cc(NC(=O)CN2C(=O)c3cccnc3Sc3ccccc32)ccc1Br` gave TDP1 cell CPT inconclusive and TDP1 cell noCPT 23.1µM*.
For COc1ccc(/C=N/Nc2nncc3ccccc23)c(OC)c1 the results were ELG1 repair inh inconclusive, HT1080 IDH1KD tx 12.0%, IL-1B inflam inh -15.9, TDP1 cell CPT 25.9µM*, TDP1 cell noCPT inconclusive and HT1080-NT tox 7.8%.
Cc1cc(C(=O)COC(=O)c2ccccc2NCCO)c(C)n1CC1CCCO1 (stereo not given) was read as ELG1 repair inh inconclusive, HT1080 IDH1KD tx 0.3%, IL-1B inflam inh 24.0, TDP1 cell CPT inconclusive, TDP1 cell noCPT 14.6µM* and HT1080-NT tox -1.6%.
For CC(C)c1ccc(C2c3[nH]c4ccccc4c3C[C@H]3C(=O)N(c4ccccc4C(=O)N4CCC(C(=O)O)CC4)C(=O)N23)cc1 (stereo not given in full) the results were ELG1 repair inh inconclusive, HT1080 IDH1KD tx -12.0%, IL-1B inflam inh 36.2, TDP1 cell CPT inconclusive, TDP1 cell noCPT inconclusive and HT1080-NT tox -15.3%.
Screening Cc1ccc(C(=O)NCC(=O)NCC(=O)OCc2ccc(Oc3ccc([N+](=O)[O-])cc3)cc2)cc1 returned HT1080 IDH1KD tx -8.7%, IL-1B inflam inh -17.0, TDP1 cell CPT inconclusive, TDP1 cell noCPT 20.6µM* and HT1080-NT tox 1.4%.
Screening O=C(c1ccc(Cl)cc1)C1CCN(C(=O)c2ccc(F)cc2)CC1 returned ELG1 repair inh inconclusive, HT1080 IDH1KD tx 8.3%, IL-1B inflam inh -4.5, TDP1 cell CPT 20.6µM*, TDP1 cell noCPT 10.3µM* and HT1080-NT tox -29.3%.
Screening COc1ccc(S(=O)(=O)Nc2ccc3c(c2)OCCO3)cc1Cl returned ELG1 repair inh -10.4%, HT1080 IDH1KD tx -23.7%, IL-1B inflam inh 9.0, TDP1 cell CPT 23.1µM*, TDP1 cell noCPT inconclusive and HT1080-NT tox -11.7%.
Cn1c(=O)c2c(-c3ccccc3)n3c(c2n(C)c1=O)C(c1ccccc1[N+](=O)[O-])Nc1ccccc1-3 (stereo not given) was read as TDP1 cell CPT 23.1µM* and TDP1 cell noCPT -81.8%.
C[C@H](O)CO[C@H]1[C@H]2O[C@H]3[C@H](O)[C@@H](O)[C@@H](O[C@H]4[C@H](O)[C@@H](O)[C@@H](O[C@H]5[C@H](O)[C@@H](O)[C@@H](O[C@H]6[C@H](O)[C@@H](OC[C@H](C)O)[C@@H](O[C@H]7[C@H](O)[C@@H](OC[C@H](C)O)[C@@H](O[C@H]8[C@H](O)[C@@H](O)[C@@H](O[C@@H]([C@@H]1O)[C@@H](CO)O2)O[C@@H]8CO)O[C@@H]7CO)O[C@@H]6CO)O[C@@H]5CO)O[C@@H]4CO)O[C@@H]3CO was read as TDP1 cell CPT -6.9% and TDP1 cell noCPT -4.8%.
`FC(F)(F)c1cccc(-c2cc(C3CCNCC3)[nH]n2)c1` gave ELG1 repair inh 7.3%, HT1080 IDH1KD tx inconclusive, IL-1B inflam inh inconclusive, TDP1 cell CPT inconclusive, TDP1 cell noCPT inconclusive and HT1080-NT tox 16.4µM*.
COc1ccc(CNC(=O)Cc2c(C)c3cc4c(C)coc4cc3oc2=O)cc1 was read as TDP1 cell CPT -5.7% and TDP1 cell noCPT -14.9%.
COCC1CCCN(Cc2ccc3c(c2)CN(C(=O)c2cccnc2OC)CCO3)C1 (stereo not given) was read as TDP1 cell CPT 10.7%[9.04 µM] and TDP1 cell noCPT -1.4%.
`CCOC(=O)N1CCN(Cc2ccc3c(c2)CN(C(=O)c2cc(-c4ccccc4)on2)CCO3)CC1` gave TDP1 cell CPT -6.4%[9.04 µM] and TDP1 cell noCPT 20.6µM*.
CCN(c1cccc(C(F)(F)F)c1)S(=O)(=O)c1ccc2c(c1)CCN2C(=O)C1CC1 was read as ELG1 repair inh inconclusive, HT1080 IDH1KD tx inconclusive, IL-1B inflam inh inconclusive, TDP1 cell CPT 15.8µM*, TDP1 cell noCPT 15.8µM* and HT1080-NT tox -28.3%.
`COc1cccc(CN2C(=O)N(c3ccc(C)cc3)C(=O)C2CC(=O)Nc2cc(OC)cc(OC)c2)c1` (stereo not given) gave TDP1 cell CPT 13µM* and TDP1 cell noCPT 7.31µM*.
For COc1cccc(CN2CCC2(C)C(=O)NCc2cccc(C(F)(F)F)c2)c1OC (stereo not given) the results were HT1080 IDH1KD tx inconclusive, IL-1B inflam inh -1.2, TDP1 cell CPT 13µM*, TDP1 cell noCPT 13µM* and HT1080-NT tox inconclusive.
`O=C(O)CCn1cc(/C=C/C(=O)c2ccc(Cl)cc2)c(-c2ccc(Br)cc2)n1` gave ELG1 repair inh inconclusive, HT1080 IDH1KD tx inconclusive, IL-1B inflam inh -92.8*, TDP1 cell CPT 16.4µM*, TDP1 cell noCPT 23.1µM* and HT1080-NT tox -29.1%.
